Results published in PubChem BioAssay (Tox21).
Results filed as inconclusive are left out. The source made the active and inactive calls. Unless noted, calls come from the whole dose curve; as a rule, active = well fitted curve in the direction sought with a large enough effect in the repeat runs; inconclusive = weak or mixed curves; inactive = no such curve, though single readings can be large; an effect the other way counts as inactive or inconclusive.

Assays:
[1] = qHTS assay to identify small molecule antagonists of the sonic hedgehog signaling (Shh) pathway (AID 1259369; calls by dose curve; note: nearly all actives have a fitted effect of over 45% in size)
Summary of the method: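 Read-out is luminescence from a firefly luciferase gene controlled by the Gli1 response element, in 3T3Gli1-Luc cells pre-incubated 4hr then exposed to compounds and conditioned medium for 24hr.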

[2] = target: Estrogen receptor beta (Homo sapiens) (UniProt Q92731); experiment: qHTS assay to identify small molecule agonists of the estrogen receptor beta (ER-beta) signaling pathway (AID 1259377; active = well fitted activation curve with a large enough effect in the signal ratio in the repeat runs, not every such curve was filed as active; the % refers to the signal ratio)
Chain of Estrogen receptor beta (Homo sapiens) (Q92731 whole entry, looked up): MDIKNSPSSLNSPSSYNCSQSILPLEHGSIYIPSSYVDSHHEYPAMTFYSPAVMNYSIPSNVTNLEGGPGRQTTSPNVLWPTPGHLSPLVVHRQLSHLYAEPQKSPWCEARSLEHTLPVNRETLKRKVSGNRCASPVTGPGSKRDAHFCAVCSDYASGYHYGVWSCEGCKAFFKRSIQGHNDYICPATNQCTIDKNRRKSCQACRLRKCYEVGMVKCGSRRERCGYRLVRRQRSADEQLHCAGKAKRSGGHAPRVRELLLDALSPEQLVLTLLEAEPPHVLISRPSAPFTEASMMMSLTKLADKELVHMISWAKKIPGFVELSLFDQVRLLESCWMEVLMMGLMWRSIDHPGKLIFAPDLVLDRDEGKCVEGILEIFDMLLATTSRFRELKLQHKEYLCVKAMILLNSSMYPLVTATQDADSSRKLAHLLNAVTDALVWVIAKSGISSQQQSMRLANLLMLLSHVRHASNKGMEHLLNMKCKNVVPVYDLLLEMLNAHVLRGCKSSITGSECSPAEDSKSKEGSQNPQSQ
Summary of the method: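 Measured by fluorescence intensity from a B/G FRET beta-lactamase substrate (2 h, room temperature) in ER-beta-UAS-bla HEK293T cells treated with DMSO-dissolved compounds for 16 hr at 37C and 5% CO2.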

[3] = target: Estrogen receptor beta (Homo sapiens) (UniProt Q92731); experiment: qHTS assay to identify small molecule antagonists of the estrogen receptor beta (ER-beta) signaling pathway (AID 1259378; active = well fitted inhibition curve with a large enough effect in the signal ratio in the repeat runs, not every such curve was filed as active; the % refers to the signal ratio)
Summary of the method: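 ER-beta-UAS-bla HEK293T (GripTite) cells in 2% charcoal-stripped FBS medium were preincubated 6 hr at 37C, dosed with compound, then stimulated with 1 nM E2 (final) for 16 hr; beta-lactamase reporter read by B/G FRET fluorescence after 2 hr substrate loading.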

[4] = qHTS assay to identify small molecule agonists of the androgen receptor (AR) signaling pathway in the presence of an antagonist - cell viability counter screen (AID 1259379);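 note: MDA-kb2 human breast cancer cells carrying an MMTV luciferase reporter; series mostly up to about 92 µM; nearly all actives have a fitted effect of over 25% in size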
Summary of the method: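 Each compound was tested at 15 concentrations on MDA-kb2 cells in the presence of 3.0uM nilutamide. Viability was measured by CellTiter-Fluor fluorescence after a 16 hr incubation at 37C in a CO2-free atmosphere.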

[5] = qHTS assay to identify small molecule agonists of the estrogen receptor beta (ER-beta) signaling pathway - cell viability counter screen (AID 1259380); note: nearly all actives have a fitted effect of over 30% in size
Summary of the method: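 Compounds dissolved in DMSO were pin-transferred onto ER-beta-UAS-bla HEK293T cells that had settled 6 hr, and exposure ran 16 hr at 37C. Following the reporter read, CellTiter-Glo luminescence after 30 min at room temperature indicated cytotoxicity.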

[6] = qHTS assay to identify small molecule antagonists of the estrogen receptor beta (ER-beta) signaling pathway - cell viability counter screen (AID 1259382); note: series mostly up to about 92 µM; nearly all actives have a fitted effect of over 55% in size
Summary of the method: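 CellTiter-Glo ATP luminescence measured after the LiveBLAzer read in the same wells; ER-beta-UAS-bla HEK293T cells, 16 hr compound treatment with 1nM 17-beta-estradiol agonist at 37C, 5% CO2.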

[7] = target: Estrogen receptor (Homo sapiens) (UniProt P03372); experiment: qHTS assay to identify small molecule agonists of the estrogen receptor alpha (ER-alpha) signaling pathway in the presence of an antagonist (AID 1259383; calls by dose curve; note: top concentration of the series differs between compounds; nearly all actives have a fitted effect of over 15% in size)
Chain of Estrogen receptor (Homo sapiens) (P03372 whole entry, looked up): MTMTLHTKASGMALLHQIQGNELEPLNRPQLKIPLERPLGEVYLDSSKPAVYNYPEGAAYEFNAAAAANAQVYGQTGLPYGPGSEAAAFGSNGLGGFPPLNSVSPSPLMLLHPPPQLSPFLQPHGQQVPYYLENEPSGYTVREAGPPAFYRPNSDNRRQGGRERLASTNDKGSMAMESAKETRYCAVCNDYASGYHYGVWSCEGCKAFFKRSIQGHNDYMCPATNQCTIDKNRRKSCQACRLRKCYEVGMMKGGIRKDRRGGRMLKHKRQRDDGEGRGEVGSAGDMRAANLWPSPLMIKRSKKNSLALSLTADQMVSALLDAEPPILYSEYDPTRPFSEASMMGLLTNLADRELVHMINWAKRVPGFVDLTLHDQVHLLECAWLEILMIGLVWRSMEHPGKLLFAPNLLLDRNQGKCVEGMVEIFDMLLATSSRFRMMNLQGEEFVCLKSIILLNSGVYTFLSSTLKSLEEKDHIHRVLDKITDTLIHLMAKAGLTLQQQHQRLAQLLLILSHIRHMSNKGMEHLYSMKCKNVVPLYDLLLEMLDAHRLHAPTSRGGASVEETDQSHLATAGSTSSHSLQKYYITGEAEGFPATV
Summary of the method: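 Luminescent ERE-luciferase reporter, VM7Luc4E2 cells (endogenous ER-alpha); 10.0nM ICI-182,780 final; 15-point compound titration; 22hr at 37C; ONE-Glo, 30min RT.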

[8] = qHTS assay to identify small molecule agonists or antagonists of the thyroid stimulating hormone receptor (TSHR) signaling pathway - wild type cell line counter screen (AID 1259384; calls by dose curve)
Summary of the method: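 Wild-type HEK293 cells were plated 18 h at 37 C/5% CO2, pin-dosed with compound plus Ro20-1724 medium, held 30 min at room temperature, then given cAMP-d2 and anti-cAMP-cryptate; fluorescence was read after 1 h. Fifteen concentrations, triplicate.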

[9] = target: Thyrotropin receptor (Homo sapiens) (UniProt P16473); experiment: qHTS assay to identify small molecule antagonists of the thyroid stimulating hormone receptor (TSHR) signaling pathway (AID 1259385; calls by dose curve; note: nearly all actives have a fitted effect of over 20% in size)
Chain of Thyrotropin receptor (Homo sapiens) (P16473 whole entry, looked up): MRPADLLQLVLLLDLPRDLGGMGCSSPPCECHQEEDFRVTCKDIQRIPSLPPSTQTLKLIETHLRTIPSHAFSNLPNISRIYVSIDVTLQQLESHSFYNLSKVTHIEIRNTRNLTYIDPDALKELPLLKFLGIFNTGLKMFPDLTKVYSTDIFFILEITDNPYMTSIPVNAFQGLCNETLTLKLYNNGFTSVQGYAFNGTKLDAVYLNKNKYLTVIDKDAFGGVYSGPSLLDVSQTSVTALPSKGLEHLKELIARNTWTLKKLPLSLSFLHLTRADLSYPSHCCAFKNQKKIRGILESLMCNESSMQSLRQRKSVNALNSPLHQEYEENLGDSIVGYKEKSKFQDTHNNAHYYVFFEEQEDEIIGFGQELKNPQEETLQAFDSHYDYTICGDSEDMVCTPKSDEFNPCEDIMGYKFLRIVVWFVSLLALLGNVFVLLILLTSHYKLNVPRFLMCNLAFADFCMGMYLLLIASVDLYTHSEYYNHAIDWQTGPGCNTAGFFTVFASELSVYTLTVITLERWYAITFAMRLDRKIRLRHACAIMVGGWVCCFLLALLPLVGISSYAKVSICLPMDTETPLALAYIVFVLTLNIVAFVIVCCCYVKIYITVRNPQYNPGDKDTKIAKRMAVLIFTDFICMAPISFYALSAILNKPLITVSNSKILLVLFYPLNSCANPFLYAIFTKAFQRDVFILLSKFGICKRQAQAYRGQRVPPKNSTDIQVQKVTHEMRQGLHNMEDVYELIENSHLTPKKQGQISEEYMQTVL
Summary of the method: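 TSHR-HEK293 cells were plated and held 18 h at 37C/5% CO2, then given compound plus Ro20-1724 and stimulated with TSH at 1.5 ng/mL final. After 30 min at room temperature, cAMP was detected with cAMP-d2/anti-cAMP-cryptate (1 h) by fluorescence.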

[10] = qHTS assay to identify small molecule agonists of the estrogen receptor alpha (ER-alpha) signaling pathway in the presence of an antagonist - cell viability counter screen (AID 1259386);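 note: series mostly up to about 92 µM; cells exposed to compounds for 22 h at 37 °C before the viability read; nearly all actives have a fitted effect of over 30% in size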
Summary of the method: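 Using estrogen-depleted VM7Luc4E2 cells, the 15-concentration compound series was applied together with 10.0nM ICI-182,780 and incubated 22hr at 37C/5% CO2. Cell viability was then scored by CellTiter-Fluor.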

[11] = target: Progesterone receptor (Homo sapiens) (UniProt P06401); experiment: qHTS assay to identify small molecule agonists of the progesterone receptor (PR) signaling pathway (AID 1346784; calls by dose curve; note: nearly all actives have a fitted effect of over 30% in size)
Chain of Progesterone receptor (Homo sapiens) (P06401 whole entry, looked up): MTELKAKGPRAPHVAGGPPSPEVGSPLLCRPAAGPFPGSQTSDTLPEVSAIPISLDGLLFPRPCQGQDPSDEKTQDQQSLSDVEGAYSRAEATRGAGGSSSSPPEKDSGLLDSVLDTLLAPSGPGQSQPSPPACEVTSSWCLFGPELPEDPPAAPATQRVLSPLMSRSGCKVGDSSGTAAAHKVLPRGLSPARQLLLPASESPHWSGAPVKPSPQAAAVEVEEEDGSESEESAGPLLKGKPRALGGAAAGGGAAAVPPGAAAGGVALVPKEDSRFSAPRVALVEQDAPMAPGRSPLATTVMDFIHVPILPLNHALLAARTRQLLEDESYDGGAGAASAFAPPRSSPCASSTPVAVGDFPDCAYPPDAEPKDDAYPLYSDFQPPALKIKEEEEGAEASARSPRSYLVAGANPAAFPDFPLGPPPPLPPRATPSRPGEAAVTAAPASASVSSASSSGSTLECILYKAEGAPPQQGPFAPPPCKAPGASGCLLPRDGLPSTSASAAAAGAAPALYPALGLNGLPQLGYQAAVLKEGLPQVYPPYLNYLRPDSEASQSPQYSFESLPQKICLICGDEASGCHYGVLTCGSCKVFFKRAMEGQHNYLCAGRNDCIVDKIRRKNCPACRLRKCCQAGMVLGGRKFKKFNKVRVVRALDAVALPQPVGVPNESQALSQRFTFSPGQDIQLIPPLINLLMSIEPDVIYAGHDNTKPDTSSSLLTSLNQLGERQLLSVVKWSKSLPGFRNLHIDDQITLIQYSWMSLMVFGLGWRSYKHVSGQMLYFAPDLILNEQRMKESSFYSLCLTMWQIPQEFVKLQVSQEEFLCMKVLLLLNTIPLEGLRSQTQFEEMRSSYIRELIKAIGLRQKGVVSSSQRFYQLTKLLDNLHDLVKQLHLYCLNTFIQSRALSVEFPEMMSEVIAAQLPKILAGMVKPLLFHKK
Summary of the method: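 The screen uses PR-UAS-bla HEK 293T cells in charcoal-stripped serum (2%). Compounds are applied for 16 hr at 37C after a 6 hr pre-incubation, and reporter activity is detected with a FRET beta-lactamase substrate after 2 hr at room temperature.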

[12] = target: Progesterone receptor (Homo sapiens) (UniProt P06401); experiment: qHTS assay to identify small molecule antagonists of the progesterone receptor (PR) signaling pathway (AID 1346795; active = well fitted inhibition curve with a large enough effect in the signal ratio in the repeat runs, not every such curve was filed as active; the % refers to the signal ratio)
Summary of the method: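 After 6 hr plating at 37C in 2% stripped-serum medium, PR-UAS-bla HEK293T cells got compounds, then 1 nM R5020. Sixteen hours later, LiveBLAzer substrate was applied for 2 hr at room temperature and fluorescence was recorded.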

[13] = qHTS assay to identify small molecule antagonists of the progesterone receptor (PR) signaling pathway - cell viability counter screen (AID 1346798); note: series mostly up to about 92 µM; nearly all actives have a fitted effect of over 50% in size
Summary of the method: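 Viability was determined by ATP-based luminescence (CellTiter-Glo) in PR-UAS-bla HEK293T cells cultured in 2% charcoal-stripped serum and incubated 16 hr with compounds under R5020 stimulation.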

[14] = qHTS assay to identify small molecule agonists of the progesterone receptor (PR) signaling pathway - cell viability counter screen (AID 1346799; calls by dose curve; note: nearly all actives have a fitted effect of over 45% in size)
Summary of the method: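 Viability was scored by ATP luminescence (CellTiter-Glo, 30 min, room temperature) in the same wells used for the reporter readout, after 16 hr compound exposure of PR-UAS-bla HEK293T cells.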

[15] = qHTS assay to identify small molecule antagonists of the TGF-beta/Smad signaling pathway - cell viability counter screen (AID 1346824); note: nearly all actives have a fitted effect of over 50% in size
Summary of the method: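 SBE-bla HEK 293T cells were plated overnight at 37 C, then given compounds in DMSO plus TGF-beta1 (added as 0.25 ng/mL solution) for 5 hr. After the bla read, CellTiter-Glo was added to the same wells and luminescence read after 30 min at room temperature.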

[16] = qHTS assay to identify small molecule agonists of the TGF-beta/Smad signaling pathway - cell viability counter screen (AID 1346829); note: top concentration of the series differs between compounds; nearly all actives have a fitted effect of over 45% in size
Summary of the method: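 In parallel with the Smad reporter read, viability of HEK 293T cells stably carrying SBE-bla is quantified by ATP luminescence following 5 hr compound treatment.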

[17] = qHTS assay to identify small molecule agonists of the TGF-beta/Smad signaling pathway (AID 1346859; active = well fitted activation curve with a large enough effect in the signal ratio in the repeat runs, not every such curve was filed as active; the % refers to the signal ratio; note: series mostly up to about 77 µM)
Summary of the method: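 Dual-wavelength fluorescence (460/530 nm emission) quantified beta-lactamase expression under the Smad binding element in HEK 293T cells following 5 hr compound treatment at 37 C.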

[18] = target: Thyrotropin-releasing hormone receptor (Homo sapiens) (UniProt P34981); experiment: qHTS assay to identify small molecule antagonists of the thyrotropin-releasing hormone receptor (TRHR) signaling pathway (AID 1346877; active = well fitted inhibition curve with a large enough effect in the repeat runs, not every such curve was filed as active; note: series mostly up to about 51 µM)
Chain of Thyrotropin-releasing hormone receptor (Homo sapiens) (P34981 whole entry, looked up): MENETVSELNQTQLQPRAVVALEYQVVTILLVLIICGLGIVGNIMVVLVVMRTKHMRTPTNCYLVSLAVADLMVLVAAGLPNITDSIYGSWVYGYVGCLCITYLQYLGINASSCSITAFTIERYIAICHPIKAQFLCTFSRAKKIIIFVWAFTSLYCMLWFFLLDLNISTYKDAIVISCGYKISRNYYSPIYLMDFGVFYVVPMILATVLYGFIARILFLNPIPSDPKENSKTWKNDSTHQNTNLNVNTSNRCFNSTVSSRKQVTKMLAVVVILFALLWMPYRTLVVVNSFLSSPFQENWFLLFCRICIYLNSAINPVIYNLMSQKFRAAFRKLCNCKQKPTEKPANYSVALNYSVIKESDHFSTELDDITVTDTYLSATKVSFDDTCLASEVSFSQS
Summary of the method: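 Calcium signal in dye-loaded TRHR/HEK293 cells; compounds added 5 min before TRH (1 nM final); fluorescence monitored 3 min at 1 s steps.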

[19] = target: Thyrotropin-releasing hormone receptor (Homo sapiens) (UniProt P34981); experiment: qHTS assay to identify small molecule agonists of the thyrotropin-releasing hormone receptor (TRHR) signaling pathway (AID 1346891; calls by dose curve;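 note: HEK293 cells expressing TRHR with calcium dye readout; series mostly up to about 58 µM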)
Summary of the method: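 Kinetic fluorescence (3 min, 1 s intervals) reported intracellular calcium after compound transfer onto TRHR-Hek293 cells pre-loaded with dye for 2 h at 37 °C.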

[20] = Human pregnane X receptor (PXR) small molecule agonists, qHTS cell viability counter screen (AID 1346977); note: nearly all actives have a fitted effect of over 50% in size
Summary of the method: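 HepG2 cells stably carrying the PXR-Luc reporter are cultured with 5% charcoal-stripped FBS and treated with compounds for 24hr. CellTiter-Fluor is added at 23hr and fluorescence is read after 1hr.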

Measured: Potency

Cc1cnc(NS(=O)(=O)c2ccc(N)cc2)nc1
inactive: all assays above

CC(=O)OCC(CCn1cnc2cnc(N)nc21)COC(C)=O
not listed: [13] | [15] | [16]
inactive: all other assays above

CCn1nc(C(=O)O)c(=O)c2cc3c(cc21)OCO3
not listed: [5] | [14] | [16] | [18] | [19]
inactive: all other assays above

Cc1ccc(C#N)cc1
not listed: [18]
inactive: all other assays above

CC(C[N+](C)(C)C)OC(N)=O (configuration not stated)
not listed: [8] | [9] | [17]
inactive: all other assays above

C[C@H](NC(CCc1ccccc1)C(=O)O)C(=O)N1CCC[C@H]1C(=O)O (some centres not stated)
not listed: [13] | [17] | [18]
inactive: all other assays above

O=C1NC(=O)[C@@]2(CCOc3ccc(F)cc32)N1
not listed: [5] | [18] | [19]
inactive: all other assays above

Cc1c(NC(C)C)c(=O)n(-c2ccccc2)n1C
not listed: [8] | [12] | [15] | [16] | [17]
inactive: all other assays above
